Where “and” joins values, the source holds several entries; their conditions need not be identical. Identical values can stand only once. Counter-ions that a name gives are not always drawn. ± gives the standard deviation of the averaged measurements. Whole data set: some 3,200 compounds, median “nuclei count (viability) relative to DMSO” near 99, cut for the lowest 2% near 16. The entries come from a sample that favours the lowest values as a whole.

The results in this text go back to the supplement of paper PMC8183993.

The assay relates to U2OS. As to the kind of experiment: nuclei count (viability) relative to DMSO (% of DMSO); higher = more viable cells. As to conditions: 10 µM; 24 h. As for the experimental part: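 Primary image-based screen in U2OS cells: compounds at 10 uM for 24 h, then a 1 h o-propargyl-puromycin (OPP) pulse, click labelling, and high-throughput microscopy. Mean cytoplasmic OPP intensity and nuclei count were normalised to DMSO wells within each plate (DMSO = 100) and averaged over triplicate plates.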
As for `C[C@]12CC[C@@H](O)C[C@@H]1CC[C@@H]1[C@@H]2CC[C@]2(C)C=CC[C@@H]12` [3a, 5a-Androstenol], the nuclei count turned out to be 90.5.

For the molecule `Cc1ccc(NC(=O)c2ccc(CN3CCN(C)CC3)cc2)cc1Nc1nccc(-c2cccnc2)n1` [Imatinib], the nuclei count worked out at 101.

In turn, `Cc1ccc(C(=O)Nc2ccc(CN3CCN(C)CC3)c(C(F)(F)F)c2)cc1C#Cc1cnc2cccnn12` yielded a nuclei count of 16.3.

For `Cc1ccc(NC(=O)c2ccc(CN3CCN(C)CC3)cc2)cc1Nc1nccc(-c2cccnc2)n1` [Imatinib (STI571)], the nuclei count stood at 99.1.

For `Cc1ccc(C(=O)Nc2ccc(CN3CCN(C)CC3)c(C(F)(F)F)c2)cc1C#Cc1cnc2[nH]ncc2c1` [GZD824 Dimesylate], the nuclei count was determined as 14.1.

Consider `Cc1ccc(NC(=O)c2ccc(CN3CCN(C)CC3)cc2)cc1Nc1nccc(-c2cccnc2)n1` [Imatinib mesylate], for which the nuclei count turned out to be 93.1 ± 2.5.

`Cc1ccc(NC(=O)c2ccc(CN3CCN(C)CC3)cc2)cc1Nc1nccc(-c2cccnc2)n1` [Imatinib Mesylate]: the nuclei count was 96.8.

In turn, `Cc1ccc(NC(=O)c2ccc(CN3CC[C@H](N(C)C)C3)c(C(F)(F)F)c2)cc1Nc1nccc(-c2cncnc2)n1` [Bafetinib (INNO-406)] had a nuclei count of 77.9.

`Cc1ccc(NC(=O)c2ccc(CN3CCN(C)CC3)cc2)cc1Nc1nc(-c2cccnc2)cs1` [Masitinib (AB1010)] displayed a nuclei count of 90.7.

For `CCNC(=O)Nc1ccc(-c2nc3c(c(N4CCOC[C@@H]4C)n2)CCN(C2COC2)C3)cc1`, the nuclei count amounted to 75.4 ± 5.5.

Turning to `O=C(O)[C@]1(Cc2cccc(Nc3nccs3)n2)CC[C@@H](Oc2cccc(Cl)c2F)CC1`, the nuclei count stood at 77.7 ± 2.7.

In the case of `CC(C1=C(CCN(C)C)Cc2ccccc21)c1ccccn1` (stereo in doubt) [(S)-(+)-Dimethindene maleate], the nuclei count turned out to be 101.

Take `CCNC(=O)c1cc2c(-c3cc(OCCN4CCCC4)c(Cl)cc3Cl)nc(N)nc2s1`: the nuclei count worked out at 67.

In turn, `NC(=O)N1c2ccccc2CC(O)c2ccccc21` (stereo not given) [Licarbazepine] returned a nuclei count of 104.

As for `CCNc1nc(Nc2cc(F)c(C(=O)N3CCOCC3)cc2OC)ncc1C(F)(F)F`, the nuclei count is 96.2.

The molecule `COc1ccc(-n2[nH]c3c4c(ncc3c2=O)CCCCC4)cc1` had a nuclei count of 99.9.

Molecule `O=C(O)c1cc(O)ccc1O` [Gentisic acid] came in with a nuclei count of 103.

Take `COc1ccc2[nH]c(-c3ccccc3)c(CCNC(C)=O)c2c1` [2-Phenylmelatonin]: the nuclei count was 84.5.

With `N[C@@H](CSC(c1ccccc1)(c1ccccc1)c1ccccc1)C(=O)O` [S-Trityl-L-cysteine], the nuclei count worked out at 95.

`CNC(=O)c1nn(C)c2c1C(C)(C)Cc1cnc(Nc3ccc(N4CCN(C)CC4)cc3)nc1-2`: the nuclei count is 54.8 and 36.4.

Regarding `C=CCn1c(=O)c2cnc(Nc3ccc(N4CCN(C)CC4)cc3)nc2n1-c1cccc(C(C)(C)O)n1`, the nuclei count was 25.1.

Turning to `Cc1cnc(Nc2ccc(N3CCN(C)CC3)cc2)nc1Nc1cccc(S(=O)(=O)NC(C)(C)C)c1`, the nuclei count was 5.44.

The molecule `CS(=O)(=O)c1cccc(CNc2nc(Nc3ccc4c(c3)CCC(=O)N4)ncc2C(F)(F)F)c1` came in with a nuclei count of 45.9 ± 3.2.

`C=CC(=O)Nc1cccc(Nc2nc(Nc3ccc(OCCOC)cc3)ncc2F)c1` yielded a nuclei count of 34.7.

In the case of `Cc1cnc(Nc2ccc(OCCN3CCCC3)cc2)nc1Nc1cccc(S(=O)(=O)NC(C)(C)C)c1`, the nuclei count is 7.48 and 5.57.

For the molecule `Oc1cc2c(cc1O)[C@@H]1c3ccc(O)c(O)c3OC[C@]1(O)C2` [Hematoxylin (Hydroxybrazilin)], the nuclei count amounted to 86.

`Cc1nn(C)c2nc(NNC(=O)Nc3cc(Cl)nc(Cl)c3)cc(C(C)C)c12` returned a nuclei count of 106.

Regarding `COC(=O)C1=C(C)NC(C)=C([N+](=O)[O-])[C@H]1c1ccccc1C(F)(F)F`, the nuclei count came out at 99.5.

For `O=C(c1ccc(Cl)cc1Cl)n1nnc2ccccc21`, the nuclei count was 83.2.

For the molecule `COc1cc(OC)c(/C=C/S(=O)(=O)Cc2ccc(OC)c(NCC(=O)O)c2)c(OC)c1`, the nuclei count was 16.3 ± 1.4.
